Bioassay records (PubChem)
HT1080 IDH1KD tx = qHTS for induction of synthetic lethality in tumor cells producing 2HG: qHTS for the HT-1080-IDH1KD cell line | HT-1080 IDH1 knockdown viability, ATP luminescence, 48 h | Potency, µM (series often up to 46.1 µM), for inactives: at the top dose activity, negative = toxicity, most hits filed as cytotoxic | 360,000 tested, 2% active;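 also: potency is read from the fitted curve at half-maximal effect; 0% = DMSO wells and -100% = cell-free medium wells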
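After a 2 h attachment period, IDH1KD HT-1080 cells took pin-transferred compound for 48 h at 37 °C; ATP-based luminescence after 10 min room-temperature reagent incubation reported viability.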
TDP1 cell CPT = qHTS for Inhibitors of human tyrosyl-DNA phosphodiesterase 1 (TDP1): qHTS in cells in presence of CPT; chicken DT40 Tdp1-/-;hTDP1 cells + 20 nM CPT, ATP luminescence, 48 h; Potency, µM (top dose mostly 46.2 µM), without a hit: top-dose activity change, negative = growth inhibition, usual class: inhibitors; 420,000 tested, 12% active; AID 686979, 2013; also: potency is read from the fitted curve at half-maximal effect; nearly all actives have a fitted effect of over 55% in size
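Cell growth measured by CellTiter-Glo luminescence after a minimum 48 h, 37 C compound exposure with 20 nM CPT in Tdp1-knockout DT40 cells stably expressing hTDP1, seeded 400/well; qHTS titration format.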
DT40 TDP1 no CPT = qHTS for Inhibitors of human tyrosyl-DNA phosphodiesterase 1 (TDP1): qHTS in cells in absence of CPT; DT40 Tdp1-/- hTDP1 cells, no CPT, ATP luminescence, 48 h; Potency, µM (top dose mostly 46.2 µM), for inactives: at the highest dose activity change, negative = growth inhibition, hits mostly inhibitors; 420,000 tested, 15% active; also: potency is read from the fitted curve at half-maximal effect; nearly all actives have a fitted effect of over 55% in size
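Luminescent ATP content (CellTiter-Glo) served as the growth readout. Knockout chicken DT40 cells expressing human TDP1 were exposed to compounds without camptothecin for a minimum 48 hr at 37 °C.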
HT1080-NT tox = qHTS for induction of synthetic lethality in tumor cells producing 2HG: qHTS for the HT-1080-NT fibrosarcoma cell line | HT-1080-NT fibrosarcoma viability, CellTiter-Glo ATP luminescence, 48 h | 360,000 tested, 1.6% active | Potency, µM (top dose mostly 46.1 µM), inactives show top-dose activity, negative = less viability, most hits filed as cytotoxic;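 also: NT is the 2HG producing partner of a matched IDH1 knockdown line; potency is read from the fitted curve at half-maximal effect; 0% = DMSO-treated cells and -100% = media-only wells without cells; nearly all actives have a fitted effect of over 55% in size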
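Toxicity toward the 2HG-producing NT line was scored as %Activity, normalised to DMSO and no-cell wells, from CellTiter-Glo luminescence after 48 hours' treatment.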
IL-1B inflam inh = qHTS for Inhibitors of Inflammasome Signaling: IL-1-beta AlphaLISA Primary Screen; THP-1 LPS/ATP IL-1B secretion, AlphaLISA, 16 h; stronger effect = lower value; activity change, % at 57.5 µM; 360,000 tested, 4.7% active; AID 743279, 2014; in the data active = activity change below about -50%; inconclusive = mostly about -30% to -49%
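THP-1 cells pretreated 1 hr with compounds (up to 57.5 uM final), then stimulated with LPS (250 ng/mL final) plus ATP (1.25 mM final); secreted IL-1B measured by AlphaLISA after 16 hr, decreased signal indicating inhibition.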
Starred values were filed as active, the others as inactive; u = inconclusive; x = not tested or not shown; [ ] = dose if it differs, or a comment. Rows were chosen to be rich in hits. Some 19% of all compounds tested hit in one or more screens of this group. Unless noted, calls follow the shape of the dose curve; as a rule, active = well fitted curve in the direction sought with a large enough effect; inconclusive = small, poorly fitted or top-dose-only effect, or another doubt; inactive = no such curve, though single readings can be large; an effect the other way counts as inactive or inconclusive. Unless noted, % is scaled to controls: 0 for no effect and ±100 for the full control effect.

SMILES	HT1080 IDH1KD tx	TDP1 cell CPT	DT40 TDP1 no CPT	HT1080-NT tox	IL-1B inflam inh
Cc1cccc(N=C2Sc3nc4c(C)c(C)ccc4cc3CN2CCN2CCOCC2)c1	u	18.4µM*	23.1µM*	u	-58.7*
COc1ccc(C(=O)NCCc2c[nH]c3ccccc23)cc1OC	-4.5%	15.1%	-28.5%	7.4%	-1.1
Cc1oc2ccc(O)c(CN3CCN(C)CC3)c2c1C(=O)Nc1ccccc1	x	-29.1%	-8.7%	x	x
CN(C(=O)CSc1nc2ccccc2[nH]1)c1ccc(F)cc1	x	-14.3%	-15.8%	x	x
COc1cccc(OC)c1C(=O)NCCSC1CCCCC1	3.2%	13µM*	18.4µM*	1.2%	-0.9
O=C(CCS(=O)(=O)c1cc(Br)cc2c1N(C(=O)C1CC1)CC2)N1CCN(c2cccc(C(F)(F)F)c2)CC1	x	16.4µM*	18.4µM*	x	x
Cn1c(=O)c2[nH]c(C(O)c3ccc(Cl)cc3)nc2n(C)c1=O (stereo not given)	-4.7%	u	u	-1.4%	25.8
O=S(=O)(O)c1cc(O)c2c(O)c(N=Nc3cc(Cl)ccc3O)c(S(=O)(=O)O)cc2c1	u	18.4µM*	18.4µM*	u	-29.6
O=C(C1CCN(S(=O)(=O)c2cccc3nonc23)CC1)N1CCN(c2ccc(F)cc2)CC1	x	20.6µM*	11.6µM*	x	x
CCOC(=O)Cn1c(=O)oc2cc(S(=O)(=O)N(C)c3ccc(OC)cc3)ccc21	6.1%	-20.5%	-1.0%	-6.0%	-57.0*
COc1ccc(-c2nnc(NC(=O)C3=COCCO3)o2)cc1	2.0%	u	-100.6%	3.9%	-0.9
Cc1ccc(S(=O)(=O)NCc2ccccc2)cc1C(=O)N1CCN(S(=O)(=O)c2ccccc2)CC1	-5.2%	-27.6%	u	2.7%	14.4
COC(=O)c1ccc(Cl)c(NC(=O)NC23CC4CC(CC(C4)C2)C3)c1	-9.0%	23.1µM*	18.4µM*	-26.3%	-14.4
CCN(CC)S(=O)(=O)c1ccc(N2CCOCC2)c(NC(=O)C23CC4CC(CC(Cl)(C4)C2)C3)c1	-2.3%	u	23.1µM*	0.8%	3.5
O=C(NCc1c(Cl)cccc1Cl)c1[nH]c(C(F)(F)F)nc1-c1ccccc1	-11.5%	1.0%	-13.6%	-10.7%	10.4
C=CC[C@@H](CC(=O)N(CCO)Cc1ccccc1)C(=O)N[C@H](C)COC(=O)[C@@H](CC=C)Cc1ccc(F)cc1	-12.9%	u	u	-0.1%	-1.9
Cc1c(C(=O)NCCCN2CCOCC2)oc2ccc(S(=O)(=O)N3CCOCC3)cc12	5.5%	-2.6%	-1.1%	1.2%	28.9
Cc1ccc(NCc2nnc(SCC(=O)c3ccccc3)n2Cc2ccco2)c(C)c1	-9.4%	u	16.4µM*	-3.6%	-10.7
CC(C)(C)OC(=O)N(Cc1ccccc1)Cc1ccccc1OCc1cccc(NC(=O)C2CCC2)c1	-11.0%	u	16.4µM*	-0.8%	-14.8
COc1cccc(C(=O)Nc2cc3c(cc2N2CCCC2)n(C)c(=O)n3C)c1	-2.2%	u	u	6.4%	5.0
Cc1nnc(SCC(=O)Nc2sc3c(c2C#N)CCCCC3)n1N	-4.3%	9.0%	-22.2%	-3.6%	29.3
O=C(C1CCCN(S(=O)(=O)c2cccc3nonc23)C1)N1CCN(c2cccc(Cl)c2)CC1 (stereo not given)	5.3%	16.4µM*	23.1µM*	-0.5%	-52.5*
Cc1cccc(NC(=O)/C(C#N)=C\c2cc(C)n(-c3ccc(C(=O)O)cc3)c2C)c1	0.0%	u	18.4µM*	1.5%	-78.3*
CC1Cc2nc(SCC(=O)Nc3nccs3)n(Cc3ccccc3)c(=O)c2S1 (stereo not given)	-0.3%	20.6µM*	u	-0.3%	-25.9
Cc1ccc(C(C(=O)NC2CCCCC2)N(Cc2ccccc2)C(=O)Cc2c[nH]c3ccccc23)o1 (stereo not given)	-18.6%	u	u	-14.0%	u
SMILES	HT1080 IDH1KD tx	TDP1 cell CPT	DT40 TDP1 no CPT	HT1080-NT tox	IL-1B inflam inh
O=C(NC(=S)Nc1cc(Cl)ccc1Cl)c1ccco1	5.6%	-0.3%	-7.9%	1.4%	16.1
Cc1ccc(NC(=O)CCn2cnc3onc(-c4ccc(F)cc4)c3c2=O)c(Br)c1	x	-12.8%	-13.0%	x	x
CC(C(=O)NC1(C#N)CCCCC1)N(C)CC(=O)Nc1ccc(Cl)c(Cl)c1 (stereo not given)	-1.0%	u	18.4µM*	-20.3%	-18.4
O=C(O)c1cccc2c1C(=O)c1ccc(-c3ccc(Cl)c(C(F)(F)F)c3)cc1S2(=O)=O	11.5%	-0.6%	-5.5%	10.4%	-77.7*
Cc1ccc(C(=O)NCCc2ccc(F)cc2)s1	-0.3%	u	u	0.8%	-24.0
COc1cc2c(C#CCCO)c(-c3ccc(C#N)cc3)oc(=O)c2cc1OC	-17.3%	-20.2%	u	-14.0%	0.3
CCOC(=O)c1ccc2c(c1)N(Cc1cccc(C(F)(F)F)c1)C(=O)c1ccccc1S2(=O)=O	x	u	16.4µM*	x	x
Cc1[nH]nc2c1C(=O)CCC2	22.9%	23.1µM*	18.4µM*	15.6%	13.7
CCCCOC(=O)c1ccc(NC(=O)COC(=O)CSc2nc(C)cc(C)n2)cc1	-10.0%	15.4%	-7.4%	1.9%	41.4
Cc1c(C(=O)N(Cc2cccc(Br)c2)C2CCS(=O)(=O)C2)oc2ccccc12 (stereo not given)	u	u	20.6µM*	-22.6%	-14.1
Cc1ccc2oc(-c3ccc(Cl)c(NC(=O)c4ccc(OC(C)C)cc4)c3)nc2c1	x	-0.6%	5.7%	x	x
CC(=O)c1ccc(C(=O)N(CCCN(C)C)c2nc3c(C)c(C)ccc3s2)cc1	x	18.4µM*	23.1µM*	x	x
O=C(NC1CCN(C(=O)c2cccs2)CC1)c1ccccc1	11.4%	5.1%	-9.3%	12.8%	-8.0
CCc1cccc(NC(=O)c2ccc3c(c2)N(Cc2cccc(Cl)c2)C(=O)c2ccccc2S3=O)c1 (stereo not given)	x	-23.1%	-4.0%	x	x
COC(=O)c1ccsc1NC(=O)CSc1nnnn1-c1ccccc1SC	-1.9%	11.2µM*	u	-0.6%	-1.5
C=CCC[C@@H](Cc1ccc(F)cc1)C(=O)OC[C@H](Cc1c[nH]c2ccccc12)NC(=O)[C@@H](CC=C)CC(=O)NCCO	u	u	u	-6.3%	1.4
CCOc1ccccc1NC(=O)c1cc2c(=O)n(Cc3cccnc3)ccc2nc1C	x	-27.5%	-21.6%	x	x
CCCCC(CC)CNC(=O)CCCCCn1c(=O)[nH]c2ccsc2c1=O (stereo not given)	x	u	23.1µM*	x	x
COc1ccc(OCC(O)Cn2cnc(-c3ccc(Br)cc3)c2)cc1 (stereo not given)	-28.5%	u	u	-13.6%	38.7
COc1ccccc1CCc1nnc(CCC(=O)NCC[C@@H]2C[C@@H]3C=C[C@H]2C3)o1	8.6%	14.6µM*	18.4µM*	-0.2%	-3.6
CN1CCN(c2ccc([N+](=O)[O-])cc2NC(=O)c2ccco2)CC1	0.0%	-25.2%	-19.0%	-0.8%	-10.5
